The test system of the assay is 4T1. Briefly: % inhibition of 4T1 cell number vs DMSO control; higher = stronger growth inhibition. The settings on record: 1 µM, 3 days. The method in brief:
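4T1-H2B-GFP mouse breast cancer cells (3000 per well, 2% FBS medium) were seeded in 96-well imaging plates on plastic, denuded lung or mCAF1 fibroblast-derived matrix, Matrigel (15 μg/mL) or 0.2% gelatin; edge wells were left unused. After 16 h, kinase inhibitors were added at 1 μM final for 3 days. Plates were formalin-fixed, DAPI-stained and imaged on an INCell Analyzer 2200, and GFP-positive nuclei were counted. Percent inhibition of cell number was calculated relative to DMSO control.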

Setting [1] is: substrate: lung fibroblast-derived matrix.
The mark [2] stands for this setting: substrate: mCAF1 fibroblast-derived matrix.

Each structure is given as a SMILES string. Counter-ions that a name gives are not always drawn.

On to `COc1ccc2c(c1)c1c3c(c4c5ccccc5n(C)c4c1n2CC(O)CN(C)C)C(=O)NC3=O` (stereo not given), for which the “% inhibition of 4T1 cell number” value runs as follows: (substrate: Matrigel) -13%; (substrate: gelatin) -19%; under setting [1], -1%; under setting [2], 17.9%; (substrate: plastic) -42.9%.
For the compound `COc1cc2ncnc(Nc3ccc(Cl)cc3Cl)c2cc1OC` [Ste11 MAPKKK Activation Inhibitor], the “% inhibition of 4T1 cell number” value by setting is: (substrate: Matrigel) 42%; (substrate: gelatin) 66.8%; under setting [1], 0.704%; under setting [2], -27.6%; (substrate: plastic) 36.1%.
With `CCCOc1ccc(/C=C2/SC(=O)NC2=O)cc1` [PIM1/2 Kinase Inhibitor VI], the “% inhibition of 4T1 cell number” value was 16.2% (substrate: Matrigel); 22.9% (substrate: gelatin); 2.3% under setting [1]; -16.9% under setting [2]; -1.33% (substrate: plastic).
`O=C1Cc2c([nH]c3ccc(Br)cc23)-c2ccccc2N1` [Kenpaullone]: the “% inhibition of 4T1 cell number” value by setting is: (substrate: Matrigel) -24.2%; (substrate: gelatin) -0.528%; under setting [1], 23.3%; under setting [2], 25.6%; (substrate: plastic) -48.1%.
On to `CC[C@H](CO)Nc1nc(NCc2ccc(-c3ccccn3)cc2)c2ncn(C(C)C)c2n1` [CR8, (R)-Isomer], for which the “% inhibition of 4T1 cell number” value (substrate: Matrigel) was determined as 99.5%; the “% inhibition of 4T1 cell number” value (substrate: gelatin) came to 98.7%; the “% inhibition of 4T1 cell number” value under setting [1] was -11.2%; the “% inhibition of 4T1 cell number” value under setting [2] was 96%; the “% inhibition of 4T1 cell number” value (substrate: plastic) was found to be 96.7%.
For `O=c1cc(N2CCOCC2)oc2c1ccc1ccccc12` [DNA-PK Inhibitor II] the same measures were 9.66%, -23.4%, 34.1%, -9.82% and -13%.
Take `O=C1Nc2ccc(Br)cc2/C1=C/c1cc2c([nH]1)CCCC2` [VEGF Receptor 2 Kinase Inhibitor II]: the “% inhibition of 4T1 cell number” value reads like this: (substrate: Matrigel) 16.3%; (substrate: gelatin) -22.2%; under setting [1], -11.9%; under setting [2], -141%; (substrate: plastic) 8.31%.
In the same order, the values of `O=C(O)C=Cc1cc(Br)c(Br)c(Br)c1Br` [Casein Kinase II Inhibitor III, TBCA] are 33.8%, 27.7%, 2.78%, 2.33% and 40.6%.
For `Oc1ccc(-c2nc(-c3ccc(F)cc3)c(-c3ccncc3)[nH]2)cc1` the same measures were 19.2%, 56%, -2.55%, 38.9% and 30.1%.
In the case of `O=S(=O)(c1cccc2cnccc12)N1CCCNCC1` [HA 1077, Dihydrochloride], the “% inhibition of 4T1 cell number” value is 25.3% (substrate: Matrigel); 21.7% (substrate: gelatin); -23.5% under setting [1]; 4.22% under setting [2]; 21.9% (substrate: plastic).
As to `c1ccc2c(-c3ccncc3)c[nH]c2c1` [Rho Kinase Inhibitor III, Rockout], the “% inhibition of 4T1 cell number” value (substrate: Matrigel) was -26.4%; the “% inhibition of 4T1 cell number” value (substrate: gelatin) was -33.3%; the “% inhibition of 4T1 cell number” value under setting [1] was -7.01%; the “% inhibition of 4T1 cell number” value under setting [2] was 37.7%; the “% inhibition of 4T1 cell number” value (substrate: plastic) is -78.9%.
